Reference: PubChem BioAssay (NCI)
This is part of a sample that, as a whole, favours compounds with a hit. Of some 79,000 tested, about 15% had one in any assay. Activity calls are given as the source filed them. Cut-off read from the data, not from the text of the source: active = growth inhibition above about 70%; inactive = the rest.

Columns and labels:
[1] = NCI Yeast Anticancer Drug Screen. Data for the rad52 strain (AID 147);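 note: 0% = growth of vehicle-treated control cultures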; conditions: S. cerevisiae rad52 mutant growth inhibition, active compounds read high
Summary of the method: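 Inhibition of yeast growth, referenced to vehicle controls, was the measured output for a strain with defective DNA damage repair.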

[2] = NCI Yeast Anticancer Drug Screen. Data for the wt1 strain (AID 149);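 note: 0% = growth of vehicle-treated wt1 cultures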; conditions: S. cerevisiae wt1 strain (SPY 50644) growth inhibition, active compounds read high
Summary of the method: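 wt1 strain grown with compound or vehicle; inhibition taken from the growth difference.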

[3] = NCI Yeast Anticancer Drug Screen. Data for the rad50EPP+ strain (AID 151);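 note: 0% = growth of vehicle-treated control cultures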; conditions: S. cerevisiae rad50 mutant strain, active compounds read high
Summary of the method: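 Genetically defined yeast (rad50EPP+, DNA damage repair alteration) is grown with compound, and inhibition of growth is expressed relative to vehicle-treated controls.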

[4] = NCI Yeast Anticancer Drug Screen. Data for the mgt1 strain (AID 153); conditions: S. cerevisiae mgt1 mutant growth inhibition, active compounds read high
Summary of the method: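 In the mgt1 strain, test compounds were added and growth inhibition was determined relative to vehicle-treated controls.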

[5] = NCI Yeast Anticancer Drug Screen. Data for the rad50 strain (AID 155);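 note: 0% = growth of vehicle-only cultures of the same strain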; conditions: S. cerevisiae rad50 strain growth inhibition, active compounds read high
Summary of the method: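 DNA repair mutant yeast, compound exposure, growth read-out; inhibition is taken relative to vehicle.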

[6] = NCI Yeast Anticancer Drug Screen. Data for the mec2-1 strain (AID 157); conditions: S. cerevisiae mec2-1 strain, active compounds read high
Summary of the method: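 Each compound was tested on mec2-1 yeast, a strain altered in DNA damage repair or cell cycle control. Growth inhibition is reported relative to vehicle.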

[7] = NCI Yeast Anticancer Drug Screen. Data for the rad14 strain (AID 159);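 note: 0% = growth of vehicle-treated control cultures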; conditions: S. cerevisiae rad14 strain growth inhibition, active compounds read high
Summary of the method: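 DNA repair-defective yeast, compound-exposed; % growth inhibition derived by comparison with vehicle-treated controls.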

[8] = NCI Yeast Anticancer Drug Screen. Data for the sgs1 mgt1 strain (AID 161);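 note: 0% = growth of cultures given vehicle only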; conditions: S. cerevisiae sgs1 mgt1 strain, active compounds read high
Summary of the method: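 Read-out: growth inhibition vs vehicle controls. Cells: mutant yeast strain deficient in DNA damage repair.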

[9] = NCI Yeast Anticancer Drug Screen. Data for the CLN2oe strain (AID 163);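 note: 0% = growth of vehicle-only control cultures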; conditions: S. cerevisiae CLN2oe strain, active compounds read high
Summary of the method: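 First, the altered yeast strain was treated with each compound; second, its growth was measured; finally, inhibition was derived by comparison with vehicle controls.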

[10] = NCI Yeast Anticancer Drug Screen. Data for the cln2 rad14 strain (AID 165);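 note: 0% = growth equal to vehicle treated cultures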; conditions: S. cerevisiae cln2 rad14 strain, active compounds read high
Summary of the method: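 Test compounds were added to cln2 rad14 yeast cultures; inhibition of growth was then determined by comparison with vehicle treatment.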

[11] = NCI Yeast Anticancer Drug Screen. Data for the bub3 strain (AID 167); conditions: S. cerevisiae bub3 mutant strain, active compounds read high
Summary of the method: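 In this screen, a yeast mutant lacking normal mitotic checkpoint function is challenged with compound. Relative growth versus vehicle gives the inhibition value.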

[12] = NCI Yeast Anticancer Drug Screen. Data for the wt2 strain (AID 169);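 note: 0% = growth of vehicle-treated yeast cultures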; conditions: S. cerevisiae wt2 strain growth inhibition, active compounds read high
Summary of the method: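 The panel's yeast strains carry defined changes in DNA repair or cell cycle genes. Each strain is grown with compound, and growth loss is scored relative to vehicle.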

[13] = NCI Yeast Anticancer Drug Screen. Data for the mlh1 strain (AID 171);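 note: 0% = growth of vehicle-treated control cultures of the same strain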; conditions: S. cerevisiae mlh1 strain growth inhibition, active compounds read high
Summary of the method: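 Inhibition values reflect reduced yeast growth in the presence of compound, referenced to vehicle controls, using a strain chosen for its alteration in DNA repair or cell cycle control.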

[14] = NCI Yeast Anticancer Drug Screen. Data for the sgs1 strain (AID 173);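 note: 0% = growth of vehicle-only control cultures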; conditions: S. cerevisiae sgs1 mutant, active compounds read high
Summary of the method: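 Vehicle-treated cultures served as reference for growth inhibition of a yeast strain altered in DNA damage repair or cell cycle control after compound exposure.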

[15] = NCI Yeast Anticancer Drug Screen. Data for the mlh1 rad18 strain (AID 175); conditions: S. cerevisiae mlh1 rad18 strain growth inhibition, active compounds read high
Summary of the method: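 Inhibition values reflect reduced growth of mutant yeast versus vehicle-treated controls following compound exposure; the mutations affect DNA damage repair.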

[16] = NCI Yeast Anticancer Drug Screen. Data for the rad18 strain (AID 177); conditions: S. cerevisiae rad18 mutant growth inhibition, active compounds read high
Summary of the method: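 Steps: expose repair-mutant yeast to compound; measure growth; express as inhibition relative to vehicle control.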

[17] = at 5.0 µM (retest, dose inferred, filed as 0.5)
[18] = at 50.0 µM (retest, dose inferred, filed as 5.0)

Measured: growth inhibition

c1c(N2CCOCC2)ssc1=[N+]1CCOCC1
inactive: [1]; at 1.2 µM 0% | [1]; at 3.7 µM 0% | [1]; at 11.0 µM -4% | [1]; at 33.0 µM -4% | [1]; at 100.0 µM -2% | [2]; at 1.2 µM -3% | [2]; at 3.7 µM -1% | [2]; at 11.0 µM 0% | [2]; at 33.0 µM 0% | [2]; at 100.0 µM -1% | [3]; at 1.2 µM 1% | [3]; at 3.7 µM 3% | [3]; at 11.0 µM 3% | [3]; at 33.0 µM 3% | [3]; at 100.0 µM 5% | [4]; at 1.2 µM 0% | [4]; at 3.7 µM 2% | [4]; at 11.0 µM -1% | [4]; at 33.0 µM 0% | [4]; at 100.0 µM 1% | [5]; at 1.2 µM -3% | [5]; at 3.7 µM -2% | [5]; [17] 4% | [5]; at 11.0 µM -5% | [5]; at 33.0 µM -3% | [5]; [18] 1% | [5]; at 50.0 µM 54.5% | [5]; at 100.0 µM -2% | [6]; at 1.2 µM 0% | [6]; at 3.7 µM -2% | [6]; [17] 0% | [6]; at 11.0 µM -1% | [6]; at 33.0 µM -1% | [6]; [18] 3% | [6]; at 50.0 µM 51.1% | [6]; at 100.0 µM 1% | [7]; at 1.2 µM -1% | [7]; at 3.7 µM 0% | [7]; at 11.0 µM 3% | [7]; at 33.0 µM 1% | [7]; at 100.0 µM -2% | [8]; [17] 4% | [8]; [18] 2% | [8]; at 50.0 µM 69.1% | [9]; at 1.2 µM 0% | [9]; at 3.7 µM 4% | [9]; at 11.0 µM 3% | [9]; at 33.0 µM 2% | [9]; at 100.0 µM 0% | [10]; [17] -1% | [10]; [18] 7% | [10]; at 50.0 µM 20.7% | [11]; at 1.2 µM 0% | [11]; at 3.7 µM 0% | [11]; [17] -1% | [11]; at 11.0 µM 1% | [11]; at 33.0 µM -2% | [11]; [18] 6% | [11]; at 50.0 µM 51.5% | [11]; at 100.0 µM -2% | [12]; at 1.2 µM 0% | [12]; at 3.7 µM -1% | [12]; at 11.0 µM 0% | [12]; at 33.0 µM 0% | [12]; at 100.0 µM 1% | [13]; at 1.2 µM -1% | [13]; at 3.7 µM 0% | [13]; at 11.0 µM 0% | [13]; at 33.0 µM 0% | [13]; at 100.0 µM -5% | [14]; at 1.2 µM 0% | [14]; at 3.7 µM 1% | [14]; at 11.0 µM 3% | [14]; at 33.0 µM 2% | [14]; at 100.0 µM -3% | [15]; [17] 2% | [15]; [18] 9% | [16]; at 1.2 µM -1% | [16]; at 3.7 µM -2% | [16]; at 11.0 µM -1% | [16]; at 33.0 µM -1% | [16]; at 100.0 µM -2%
active: [15]; at 50.0 µM 82.7%

CCOC(=O)C1([Se]c2ccccc2)CCCC1=O (stereo not drawn)
inactive: [1]; at 1.2 µM 11% | [1]; at 3.7 µM 28% | [1]; at 11.0 µM 40% | [1]; at 33.0 µM 53% | [2]; at 1.2 µM 16% | [2]; at 3.7 µM 19% | [2]; at 11.0 µM 24% | [2]; at 33.0 µM 50% | [3]; at 1.2 µM -7% | [3]; at 3.7 µM 14% | [3]; at 11.0 µM 44% | [4]; at 1.2 µM -4% | [4]; at 3.7 µM -5% | [4]; at 11.0 µM 4% | [4]; at 33.0 µM 32% | [5]; at 1.2 µM 17% | [5]; at 3.7 µM 15% | [5]; [17] 16% | [5]; at 11.0 µM 23% | [5]; at 33.0 µM 44% | [5]; [18] 63% | [6]; at 1.2 µM 1% | [6]; at 3.7 µM -6%
active: [1]; at 100.0 µM 92% | [2]; at 100.0 µM 91% | [3]; at 33.0 µM 87% | [3]; at 100.0 µM 96% | [4]; at 100.0 µM 85% | [5]; at 50.0 µM 84.2% | [5]; at 100.0 µM 92%
